Out of some 220,000 compounds screened, about 5,700 (2.6%) were called active. A call without a number means that no potency is given here. About 18% were inconclusive and are not listed. The call rests on the fitted dose curve; in most records, active means well fitted inhibition curve with a large enough effect; inconclusive means small, poorly fitted or top-dose-only effect; inactive means no such curve, though single readings can be large or run the other way. Many of the other results were omitted from the sample, so actives are more common in it than they were.
Potency means the concentration at half of the fitted maximal effect.

Chain of Lysine-specific demethylase 5B (Homo sapiens) (Q9UGL1 whole entry, looked up): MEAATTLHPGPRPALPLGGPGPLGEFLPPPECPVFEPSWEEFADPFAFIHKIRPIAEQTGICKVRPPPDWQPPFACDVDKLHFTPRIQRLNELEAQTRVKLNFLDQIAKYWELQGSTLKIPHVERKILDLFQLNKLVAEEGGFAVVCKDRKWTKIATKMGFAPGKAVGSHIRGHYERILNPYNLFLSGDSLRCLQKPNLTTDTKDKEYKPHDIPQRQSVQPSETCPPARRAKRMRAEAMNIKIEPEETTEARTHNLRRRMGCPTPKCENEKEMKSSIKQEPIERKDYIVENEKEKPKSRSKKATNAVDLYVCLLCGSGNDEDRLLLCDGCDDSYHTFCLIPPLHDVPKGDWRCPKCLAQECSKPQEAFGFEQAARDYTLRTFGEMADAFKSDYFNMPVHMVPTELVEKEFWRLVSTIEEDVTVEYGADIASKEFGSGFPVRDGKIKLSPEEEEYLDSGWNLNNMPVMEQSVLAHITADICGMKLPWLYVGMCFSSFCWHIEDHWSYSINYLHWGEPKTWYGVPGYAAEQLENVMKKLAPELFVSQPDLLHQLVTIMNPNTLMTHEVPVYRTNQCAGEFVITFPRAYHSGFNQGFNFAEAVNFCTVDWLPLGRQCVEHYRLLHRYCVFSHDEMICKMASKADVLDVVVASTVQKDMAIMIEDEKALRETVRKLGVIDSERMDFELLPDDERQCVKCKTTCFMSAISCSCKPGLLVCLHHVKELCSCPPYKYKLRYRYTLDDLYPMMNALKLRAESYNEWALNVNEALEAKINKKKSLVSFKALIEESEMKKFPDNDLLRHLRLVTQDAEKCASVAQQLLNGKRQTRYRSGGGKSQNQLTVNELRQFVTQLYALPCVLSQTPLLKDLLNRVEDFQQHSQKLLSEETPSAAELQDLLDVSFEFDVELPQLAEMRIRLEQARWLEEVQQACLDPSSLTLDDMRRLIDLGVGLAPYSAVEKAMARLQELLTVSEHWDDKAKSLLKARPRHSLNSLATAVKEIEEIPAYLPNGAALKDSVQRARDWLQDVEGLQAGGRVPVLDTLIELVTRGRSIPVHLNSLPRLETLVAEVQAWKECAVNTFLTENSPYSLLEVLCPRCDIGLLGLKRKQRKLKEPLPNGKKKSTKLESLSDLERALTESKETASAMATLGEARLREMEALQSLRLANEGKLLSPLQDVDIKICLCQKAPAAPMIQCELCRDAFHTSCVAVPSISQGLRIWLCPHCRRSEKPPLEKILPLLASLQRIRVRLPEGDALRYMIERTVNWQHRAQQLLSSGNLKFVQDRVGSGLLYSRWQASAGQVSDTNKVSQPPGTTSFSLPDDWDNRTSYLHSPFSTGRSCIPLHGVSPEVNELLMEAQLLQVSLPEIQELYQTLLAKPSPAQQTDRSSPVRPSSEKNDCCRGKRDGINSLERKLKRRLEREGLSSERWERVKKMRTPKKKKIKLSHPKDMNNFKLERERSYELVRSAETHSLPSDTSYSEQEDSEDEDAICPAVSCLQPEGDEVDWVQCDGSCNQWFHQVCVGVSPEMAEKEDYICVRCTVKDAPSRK

The assay addresses Lysine-specific demethylase 5B (Homo sapiens) (UniProt Q9UGL1). Briefly: Primary screen for KDM5B Histone Demethylases FDH-coupled qHTS. Further: nearly all actives have a fitted effect of over 70% in size. The settings on record: FDH-coupled NADH fluorescence (FDH is formaldehyde dehydrogenase); series mostly up to 57.7 µM. Put shortly:
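Compound dilutions met 200 nM (final) KDM5BΔAP for 10 min at room temperature before substrate addition. The substrate mix held 12.5 µM H3K4me3 with cofactors 25 µM α-ketoglutarate and 50 µM Fe²⁺. NADH signal gain over 30 min defined activity.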
A general note: Quantitative high-throughput screening tests each substance at several concentrations.
Turning to `CC(C)c1nnc(NC(=O)c2cc(Cl)c3c(c2)OCCO3)s1`, the Potency entry was “inactive”.
For the compound `CC(C)Cn1cncc1CNC(=O)c1ccc2nc(-c3ccc(F)cc3)cn2c1`, the Potency is 25.1 µM (active).
Consider `COc1ccccc1-c1nc(C(=O)NCc2cccs2)n2ccncc12`, for which the Potency was 28.2 µM (active).
With `COc1ccc(NC(=O)CCCC2CCCCC2)c(OC)c1` the entry was “inactive”; with `CCn1ccc2cc(S(=O)(=O)N3CCC(C(=O)N4CCN(C)CC4)CC3)ccc21`, “inactive”.
In the case of `CN(C)C[C@@H]1CN(c2ncccn2)C[C@H]1NC(=O)CCc1ccccc1`, the Potency was 28.2 µM (active).
`C[C@]1(CO)[C@H]2Cc3sc(NC(=O)C4CCCCC4)nc3[C@@H](CC(=O)NCc3cccs3)[C@]2(C)CC[C@H]1O`: the Potency entry was “inactive”.
Take `O=C(NC1CCCN(c2cc(-c3ccccc3)[nH]n2)C1)c1cccc(Cl)c1` (configuration not stated): the Potency result is “inactive”.
With `c1cc(-c2ccc3c(c2)OCCCO3)n2ncnc2n1` the figure was 15.8 µM (active).
For `CCc1nonc1NC(=O)COc1ccc(C)c(C)c1`, the Potency result is “inactive”.
With `CCC(C)NC(=O)c1ccc(NC(=O)CC2SC(N3CCCCC3)=NC2=O)cc1` (configuration not stated), the Potency result was “inactive”.
With `COCCNC(=O)[C@@H]1C[C@@H](O)CN1C1CCN(C(=O)CCc2ccccc2)CC1` the entry was “inactive”; with `COCC(=O)N1CCN(C2CCN(CCc3ccccc3)C2=O)CC1` (configuration not stated), “inactive”.
`Cc1ccc(-c2ccc3nnc(CNC(=O)c4ccncc4)n3n2)cc1C`: the Potency is 28.2 µM (active).
Consider `Cc1nc2cc(NC(=O)c3cccc(S(=O)(=O)Nc4ccc(SC(F)F)cc4)c3)ccc2o1`, for which the Potency result is “inactive”.
With `CCC1(C)Cc2nc3sc4c(=O)n(CC(=O)NCc5ccco5)cnc4c3cc2CO1` (configuration not stated) the entry was “inactive”.
Take `Cc1nc(NC(C)C)sc1C(=O)Nc1ccccc1`: the Potency entry is “inactive”.
With `NC(N)=N/N=C/c1ccc([N+](=O)[O-])cc1` the entry was “inactive”; with `COC(=O)c1ccc(COC(=O)c2ccc(N3CCOCC3)nc2)cc1`, “inactive”.
As for `NC(Cc1ccccc1)(Cc1ccccc1)C(=O)O`, the Potency result is “inactive”.
With `CC1CCC(NC(=O)CCCc2ccccc2)CC1` (configuration not stated) the entry was “inactive”.
For the compound `COc1ccc(OC2CCN(C(C)=O)CC2)c(C(=O)NCCc2ccccc2OC)c1`, the Potency was 25.1 µM (active).
`CCCCCC1CC(COc2ccccc2)OC1=O` (configuration not stated): the Potency entry was “inactive”.
`O=C1CCN(C(=O)c2nccc3ccccc23)CCOCCN1`: the Potency entry is “inactive”.
As to `CCOC(=O)C(C)Oc1cccn2c(=O)c(-c3cc(C)n(-c4cccc(F)c4)n3)c(C)nc12` (configuration not stated), the Potency is 25.1 µM (active).
Take `CN1CCN([C@H]2CCN(C(=O)Cc3cccc(O)c3)C[C@H]2CCCO)CC1`: the Potency result is “inactive”.
With `COc1ccc(-c2nc3ccc(C(=O)NCc4ccc(C)cc4)cc3nc2-c2ccc(OC)cc2)cc1` the entry was “inactive”.
For the compound `COc1cccc(-c2ccnc3nc(Cc4cc(F)cc(F)c4)nn23)c1`, the Potency is 25.1 µM (active).
With `O=C(Cc1cccc(F)c1)NC1CCC(c2ccccc2)CC1` (configuration not stated) the entry was “inactive”.
With `O=C(CCc1ccccc1)NCCn1cccc1-c1nc(-c2ccc3c(c2)OCO3)no1` the figure was 31.6 µM (active).
As to `CNC(=O)c1cccc(NC(=O)CC(C)(C(=O)O)c2ccccc2)c1` (configuration not stated), the Potency entry is “inactive”.
As to `Cc1cccc(NN)c1C`, the Potency result was “inactive”.
Take `Cc1noc(C)c1-c1nccc2c(=O)cc(N3CCOCC3)oc12`: the Potency was 39.8 µM (active).
With `Cc1ccc(-c2nc(C(=O)N(C)Cc3ccccc3)no2)cc1`, the Potency result was “inactive”.
With `O=C(c1ccccc1F)N1CCC(c2nn(-c3ccc(Cl)cc3)c(=O)[nH]2)CC1` the entry was “inactive”; with `C=CCN(C)C(=O)[C@@H](C)C1CC[C@@]2(C)Cc3sc(NS(=O)(=O)c4ccc(Cl)cc4)nc3[C@@H](C)[C@@H]2[C@H]1O` (some centres not stated), 28.2 µM (active); with `CC(NC(=O)/C=C/c1ccsc1)C1CCCO1` (configuration not stated), “inactive”.
With `Cc1nn2c(c1-c1ccccc1-c1ccccc1)N(C(=O)CN1CCOCC1)CCC2`, the Potency entry is “inactive”.
Consider `Cc1ccsc1-c1[nH]nc2ncc(-c3ccccc3O)nc12`, for which the Potency result was “inactive”.
As for `Cc1cccc(-c2cnc3n[nH]c(-c4ccc5c(c4)OCO5)c3n2)c1`, the Potency result is “inactive”.
As for `OCCCSc1nnc(-c2c[nH]c3ccccc23)n1C1CC1`, the Potency result is “inactive”.
With `O=C(NCCCN1CCCC1)c1cccnc1` the entry was “inactive”; with `O=C(NCCCNC(=O)c1nc2ccccc2c(=O)[nH]1)c1cccnc1`, “inactive”.
With `COc1ccccc1C(=O)N1CCC2(CC1)CC(=O)c1ccccc1O2` the figure was 31.6 µM (active).
Regarding `O=C1COc2ccc(-c3cncnc3)nc2CN1Cc1ccc(F)cc1`, the Potency entry is “inactive”.
For the compound `Nc1cc(OCC(F)(F)F)cc(OCC(F)(F)C(F)F)c1`, the Potency result was “inactive”.
With `Cc1cccc(C(C)C)c1NC(=O)CSc1nnc(-c2cc(-c3ccccc3)n[nH]2)n1N` the entry was “inactive”; with `CC(C)CNC(=O)NCC1Cn2cccc2C(=O)N1Cc1ccccc1` (configuration not stated), “inactive”.
With `Cc1ccc2c(C(=O)N3CCCC(C#N)C3)cc(-c3cnn(C(C)C)c3)nc2c1` (configuration not stated) the figure was 28.2 µM (active); with `COc1ccccc1C(=O)N1CCC(n2cnnc2C2CC2)CC1`, “inactive”; with `CC1(C)CC(=O)C2=C(C1)Nc1nc(N)[nH]c(=O)c1C2c1ccc2c(c1)OCO2` (configuration not stated), “inactive”.
Turning to `O=C(c1cccc(C(F)(F)F)c1)N1CCC2(CC1)CC(O)CCO2` (configuration not stated), the Potency result is “inactive”.
With `Cn1ccc(Nc2cc3c(cn2)CN(CCc2ccccc2)CCN3)n1` the entry was “inactive”; with `O=C(CSc1ncnc2sc3c(c12)CCCC3)Nc1ccc(F)cc1`, “inactive”.
With `CCOc1ccc(CC(=O)N2CCCC3(C2)Nc2cccnc2NC3=NC2CCCC2)cc1` (configuration not stated) the figure was 28.2 µM (active).
On to `CCc1ccc(CN(C(=O)c2cc(=O)c3cc(C)cc(C)c3o2)C2CCS(=O)(=O)C2)cc1` (configuration not stated), for which the Potency entry is “inactive”.
As for `COc1ccc(C(=O)OCC(=O)NCC(F)(F)F)cc1`, the Potency result was “inactive”.
In the case of `CCn1c(=O)c2ccnn2c2ccc(C(=O)NC3CCCCC3)cc21`, the Potency is 25.1 µM (active).
With `Cn1c(=O)c2c(nc(SCC(=O)Nc3ccccc3)n2Cc2ccccc2Cl)n(C)c1=O` the entry was “inactive”; with `COCCN1CCOc2nc(-c3cccc(C)c3)ncc2C1=O`, “inactive”; with `Fc1ccccc1CN1CCNc2cc(Nc3cccnc3)ncc2C1`, “inactive”.
As for `Cc1cc(C)c2nc(SCC(=O)NC(=O)NC(C)(C)C)cc(C)c2c1`, the Potency entry is “inactive”.
Consider `CC(C)n1ncc2cc(C(=O)N3CCCCc4ccccc43)cnc21`, for which the Potency result is “inactive”.
`COc1ccc(CC(=O)Nc2ccc(C(=O)NC(C)(C)C)cc2)cc1`: the Potency result was “inactive”.
In the case of `CCN(CC)c1nc2ccccc2nc1C(=O)Nc1ccc(C)c(C)c1`, the Potency entry was “inactive”.
For the compound `CC(C)NC(=O)Nc1ccc(CNC(=O)C2(C#N)CCCC2)cc1`, the Potency entry was “inactive”.
Turning to `O=C(c1ccoc1)N1CCCN(C(=O)C2COc3ccccc3C2)CC1` (configuration not stated), the Potency entry was “inactive”.
With `CCOC(=O)c1c(C)[nH]c(C)c1S(=O)(=O)N(C)CC(=O)Nc1cc(C)cc(C)c1` the entry was “inactive”; with `Cc1ccc(Nc2cc(C)nc3c(C)c(C)cc([N+](=O)[O-])c23)c(C)c1`, “inactive”; with `CCCn1cnc2c1CN(S(=O)(=O)Cc1ccccc1)[C@H](C(=O)OC)C2`, 39.8 µM (active).
With `O=C(CSc1nnc2ccc(-c3ccncc3)nn12)N1CCCCC1`, the Potency entry is “inactive”.
`Cc1oc(-c2cccs2)nc1CC(=O)N1CCC2(CC1)NC(=O)NC2=O`: the Potency result is “inactive”.
With `Cn1cc(CN2C[C@@H](CO)[C@H](C(=O)NC3CC3)C2)cn1`, the Potency entry is “inactive”.
On to `O=S(=O)(c1ccc(F)cc1)N1CCn2cccc2C1c1ccccc1F` (configuration not stated), for which the Potency entry is “inactive”.
Regarding `Cn1nccc1C(=O)NC1CCCN(c2cc(-c3ccc(F)cc3)[nH]n2)C1` (configuration not stated), the Potency entry was “inactive”.
Consider `COc1cccc(NC(=O)Nc2cc(-c3nc4ccccc4o3)ccc2OC)c1`, for which the Potency result was “inactive”.
With `Cc1ccccc1NC(=O)Cn1c(=O)n(Cc2ccco2)c(=O)c2ccc(C(=O)NC3CCCC3)cc21` the entry was “inactive”.
For the compound `CC(C)(O)CCc1cccc(C(=O)NC2CCN(c3ncccc3C#N)CC2)c1`, the Potency was 22.4 µM (active).
On to `CCOc1ccc(C(=O)N2CC(=O)Nc3ccc(C)cc3C2c2ccccc2)cc1` (configuration not stated), for which the Potency result is “inactive”.
With `CN(C)c1cccc(Nc2cc3c(cn2)NCCN(Cc2ccccc2)C3)c1` the figure was 25.1 µM (active); with `Cc1n[nH]c(C)c1CCC(=O)N[C@@H]1CN(S(C)(=O)=O)C[C@H]1CN(C)C`, “inactive”; with `CC(C)(C)c1ccc(C(=O)N2C[C@@H](CO)[C@H](c3ccccn3)C2)cc1`, “inactive”.
In the case of `O=C(CN1CCN(C(=O)c2ccc3ccccc3n2)CC1)NC1CC1`, the Potency result was “inactive”.
Regarding `COc1cc(CNCC(O)c2ccccc2)ccc1Oc1nnnn1-c1ccccc1` (configuration not stated), the Potency entry is “inactive”.
For `O=C(Nc1ccccc1)N1CCc2nc(-c3ccccc3)nc(-c3ccc(Cl)cc3)c2C1`, the Potency result was “inactive”.
Take `COc1ccc(S(=O)(=O)NCCOc2ccccc2)cc1F`: the Potency entry was “inactive”.
Take `O=C1CCC/C(=N/NC(=O)c2cc(-c3ccncc3)nc3ccccc23)C1`: the Potency entry is “inactive”.
Take `CC1(C(=O)NCC2CCCO2)CCCc2cnc(Nc3ccccc3)nc21` (configuration not stated): the Potency result was “inactive”.
Turning to `CCn1c(SCC(=O)NC2=NCCS2)nnc1C(C)NC(=O)c1ccccc1F` (configuration not stated), the Potency result was “inactive”.
With `COc1cccc(S(=O)(=O)NCc2ccc(C(=O)NCc3ccccn3)cc2)c1` the entry was “inactive”.
For `COC[C@@H]1CN(c2ncccn2)C[C@H]1C(=O)Nc1ccncc1`, the Potency is 20 µM (active).
With `Cc1ccc(C(C)C)c(OCCSc2nc3ccccc3n2CC(=O)O)c1` the entry was “inactive”; with `O=C(Nc1ccc(CC23CC4CC(CC(C4)C2)C3)cc1)c1ccc(Cl)cc1Cl`, “inactive”; with `CN1CCN(Cc2ccc(Nc3ncc(-c4cccnc4)c4c3OCC4)cc2)CC1`, “inactive”.
Regarding `Cc1ccc(NC(=O)c2ccoc2)cc1I`, the Potency entry was “inactive”.
With `O=C(NCC(=O)N1CCCC(C(F)(F)F)C1)c1ccccc1F` (configuration not stated) the entry was “inactive”; with `Cc1cc(C)c(NC(=O)COc2ccc(C(=O)Nn3c(C)ccc3C)cc2)c(C)c1`, “inactive”.
With `COc1ccc2c(CC(=O)N3CCc4cc(OC)c(OC)cc4C3)coc2c1` the entry was “inactive”; with `O=C(NC1CCN(c2cc(-c3ccc(F)cc3)[nH]n2)C1)c1cc2ccccc2[nH]1` (configuration not stated), 8.91 µM (active).
Consider `O=C(Nc1ccc(C(=O)N2CCOCC2)cc1)Nc1cccc(C(F)(F)F)c1`, for which the Potency entry was “inactive”.
For `O=C(NCCc1ccc(Cl)cc1)c1ccc2nc(CCc3ccccc3)oc2c1`, the Potency result was “inactive”.
In the case of `CCC(=O)c1ccc(OC(=O)c2cc3ccccc3oc2=O)cc1`, the Potency result was “inactive”.
With `CCS(=O)(=O)N1CCC(NS(=O)(=O)c2ccsc2C(=O)OC)CC1` the entry was “inactive”; with `CC(C)NC(=O)C1(CCO)CC12CCOCC2` (configuration not stated), “inactive”.
With `c1cc(-c2ccsc2)n2nc(C3CCCO3)nc2n1` (configuration not stated) the figure was 25.1 µM (active); with `COCCNc1ncccc1-c1noc([C@@H]2CCCN2Cc2ccc3c(c2)OCO3)n1`, 31.6 µM (active); with `Cc1ccc(C)n1-c1c(C(=O)NCCN2CCOCC2)sc2ncccc12`, “inactive”.

The values above are taken from PubChem BioAssay AID1347165 (National Center for Advancing Translational Sciences (NCATS), 2019).
